This is part of a sample that, as a whole, favours compounds with a hit. Of some 83,000 tested, about 20% had one in any assay.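 Method: cells in 96-well plates; compound added at one concentration; 48 h incubation; percent growth measured; values under 10 scored active.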 Values without a mark were called inactive. Active and inactive are the calls of the source.
Columns and labels:
Test in all cases: NCI-60 one-dose screen, 48 h (100 = growth as untreated, 0 = no growth, -100 = all killed)
Settings in all cases: 10 µM unless noted
[1] = test system: HCT-15 colon
[2] = test system: HT29 colon
[3] = test system: SNB-75 CNS
[4] = test system: SNB-19 CNS
[5] = test system: U251 CNS
[6] = test system: UACC-62 melanoma
[7] = test system: LOX IMVI melanoma
[8] = test system: SK-MEL-28 melanoma
[9] = test system: SK-MEL-2 melanoma
[10] = test system: EKVX NSCLC
[11] = test system: SN12C renal
[12] = test system: UO-31 renal
[13] = test system: TK-10 renal
[14] = test system: ACHN renal
[15] = test system: CAKI-1 renal
[16] = test system: A498 renal
[17] = test system: CCRF-CEM leukemia
[18] = test system: MOLT-4 leukemia
[19] = test system: SK-MEL-5 melanoma
[20] = test system: PC-3 prostate

| Structure (SMILES) | growth [1] | growth [2] | growth [3] | growth [4] | growth [5] | growth [6] | growth [7] | growth [8] | growth [9] | growth [10] | growth [11] | growth [12] | growth [13] | growth [14] | growth [15] | growth [16] | growth [17] | growth [18] | growth [19] | growth [20] |
| --- | --- | --- | --- | --- | --- | --- | --- | --- | --- | --- | --- | --- | --- | --- | --- | --- | --- | --- | --- | --- |
| COc1cc(/C=C/c2cc(/C=C/c3ccc(O)c(OC)c3)n(-c3c(Cl)cccc3Cl)c(=O)n2)ccc1O | 10.3% | -30.4% (active) | 49.4% | 34.1% | 8.54% (active) | 38.2% | 2.83% (active) | 17.6% | 82.9% | 41.4% | 27.8% | 25.2% | 86% | 37.8% | 63.2% | 78.5% | 10.4% | 9.71% (active) | – | – |
| COc1cc2c(cc1OC)C(Sc1ccc(SC)cc1)c1c(nc(N)c(C#N)c1N)O2 (configuration not stated) | -71.5% (active) | -55.2% (active) | -54.5% (active) | -77.9% (active) | -99.3% (active) | -61.3% (active) | -96.3% (active) | -55.5% (active) | -63.7% (active) | -45.6% (active) | -88% (active) | -99.7% (active) | -95.7% (active) | -86.4% (active) | – | -6.98% (active) | -32.7% (active) | -26.3% (active) | – | – |
| COc1ccc2nc(NC(=O)CSc3nnc4n3S(=O)(=O)c3ccccc3N4c3ccccc3)sc2c1 | 93.7% | 102% | 77.5% | 97.2% | 94.9% | 82.6% | – | 109% | 87.9% | 94.4% | 107% | -39.9% (active) | 103% | 92.8% | -0.617% (active) | 121% | -19.7% (active) | 6.47% (active) | 99.1% | – |
| O=C1C=CC(=O)N1c1ccc2c(c1)Cc1cc(F)ccc1-2 | 97.1% | 95% | 75.8% | 90.7% | 88.9% | 91.6% | – | 99.9% | 107% | – | 94.6% | 80.6% | 99% | 92.6% | – | – | 65.2% | 43.7% | 98.1% | – |
| Fc1ccc(CNc2cccc3[nH]c(C(F)(F)F)nc23)cc1 | 98.3% | 104% | 73.9% | 79.2% | 80.7% | 79.6% | – | 89% | – | – | 72.4% | 84.8% | 102% | 96.2% | 81.2% | 39.7% | 52.4% | 41.7% | 96.1% | – |
| CC1=C[C@H]2c3c(c(O)c(O)c4oc5cc(O)ccc5c(=O)c34)[C@H](c3cc(O)c(O)c4oc5cc(O)ccc5c(=O)c34)[C@H]2C(C)(C)C1 | 33.4% | 20.2% | 21.3% | 22.1% | 14.8% | 5.54% (active) | 16.2% | 46.9% | 44.8% | 51.1% | 28.7% | 46.5% | 56% | 37.9% | 40.3% | – | 27.1% | 25.3% | – | – |
| O=C(COc1cccc(/C=C2\CSc3ccccc3C2=O)c1)Nc1nccs1 | 75.5% | 15.9% | 22.2% | 79.5% | 41.8% | 64.1% | -100% (active) | -0.13% (active) | 69.3% | 25.5% | 89.4% | 60.1% | 70% | 69.9% | 78.1% | – | 4.26% (active) | -51.1% (active) | – | – |
| COc1cc2nc(N3CCCC3)nc(NCC3CCCCC3)c2cc1OC | -70.9% (active) | -24.8% (active) | 93.4% | 82.9% | – | 87% | -92.8% (active) | -86.4% (active) | -43.5% (active) | 40.2% | 59.6% | 42.5% | -34.7% (active) | 16.8% | 13.3% | -3.66% (active) | -9.68% (active) | -16.3% (active) | -97.7% (active) | 25.1% |
| COc1ccc(-c2cc(NC(=O)Nc3ccc4ncsc4c3)no2)cc1 | 96.5% | 97.2% | 60.2% | 92.9% | – | 95.9% | 102% | 108% | 112% | 95.9% | 96.3% | 106% | 104% | 99.6% | 91% | 100% | 106% | 96.1% | 99.5% | 92.6% |
| COC(=O)[C@]12CCC(C)(C)C[C@H]1[C@H]1C(=O)C[C@@H]3[C@@]4(C)c5c([nH]c6ccccc6c5=O)C(C)(C)[C@@H]4CC[C@@]3(C)[C@]1(C)CC2 | 46.5% | 45.4% | 65% | 75.3% | – | 54.5% | 58.3% | 68% | 75.5% | 52.4% | 70% | 67.2% | 84.7% | 53% | 50.7% | 69% | 59.5% | 43.5% | 12.4% | 36.6% |
| COc1cc(CNc2oc(-c3ccccc3)c(-c3ccccc3)c2C#N)cc(CN2CCN(C)CC2)c1O | -55.9% (active) | 5.27% (active) | 52.4% | 83.3% | – | 91.1% | -74.6% (active) | -38.4% (active) | 82.4% | 65.6% | 77.4% | 51.5% | 91.9% | 65.7% | 66% | -7.97% (active) | 45.6% | -13.7% (active) | 49.8% | 57.6% |
| O=C1c2cc3c(cc2-c2c1c1cc(F)c(F)cc1c(=O)n2CCCn1ccnc1)OCO3 | 4.66% (active) | 3.52% (active) | 24.4% | 15.7% | – | -61.4% (active) | -20.4% (active) | 34.8% | -11.2% (active) | 30.9% | -1.14% (active) | -23.7% (active) | 29.8% | -55.7% (active) | 3.03% (active) | -74.1% (active) | 7.04% (active) | -14.3% (active) | -74.9% (active) | 9.43% (active) |
| Cc1nc2c3c(-c4ccccc4)c(-c4ccccc4)oc3ncn2n1 | 101% | 95.8% | 69.9% | 96.6% | – | 92.3% | 90.7% | 118% | 101% | 88.9% | 96.5% | 83.9% | 108% | 94.6% | 88.6% | 67.9% | 96.7% | 89.9% | 96.3% | 91.3% |
| N#Cc1c(-c2ccc(Cl)cc2)nc(N=Nc2c(O)[nH]c3ccc(Cl)cc23)nc1N1CCOCC1 | 100% | 107% | 68.7% | 101% | – | 93.7% | 83.2% | 101% | 98.1% | 86.1% | 97% | 67.5% | 120% | 94.6% | – | 73.2% | 111% | 110% | 97.3% | 99.2% |
| N#C/C(=C\c1ccc(-c2ccc(Cl)c(Cl)c2)o1)c1nc(-c2ccco2)cs1 | 34.6% | 88% | 70.7% | 100% | – | 78.3% | 93.9% | 114% | 108% | 52.4% | 98.6% | 69.2% | -7.19% (active) | 94% | 81.3% | 94.2% | 94.1% | 104% | 70.5% | 95.8% |
| COc1cccc(-c2nn(C(C)(C)C)cc2-c2ccnc(NCCCNS(=O)(=O)c3ccc(C)cc3)c2)c1 | 107% | 105% | 69.8% | 102% | – | 107% | 99.5% | 112% | 108% | 100% | 103% | 85.3% | 98.8% | 102% | 92.8% | 94% | 94.6% | 103% | 100% | 102% |
| CSc1nc(Nc2cccc(NC(=O)/C(C#N)=C/c3c(Cl)cccc3Cl)c2)c(C#N)c(-c2cccc([N+](=O)[O-])c2)n1 | 28.9% | 49.2% | 47.5% | 72.5% | – | 33.2% | 2.43% (active) | 76.7% | 52.8% | 56.7% | 44.6% | 33.7% | 99.6% | 57.9% | 24.5% | 73.5% | 43.3% | 23.9% | 49.6% | 45.1% |

— PubChem BioAssay (NCI)
